This passage reports growth inhibition results from PubChem BioAssay (NCI).

About 79,000 compounds went through this panel and 15% of them were active in at least one assay; those are over-represented in the sample as a whole. Unmarked numbers belong to inactive results. Activity calls are given as the source filed them. Rule as the data show it: active = growth inhibition above about 70%; inactive = the rest.

Assay [1] can be described thus: NCI Yeast Anticancer Drug Screen. Data for the rad50 strain (AID 155).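 Also: 0% = growth of vehicle-only cultures of the same strain.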 The settings on record: S. cerevisiae rad50 strain growth inhibition; at 50.0 µM; active compounds read high. Summed up:
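Genetically altered yeast (DNA repair pathway); compound treatment; growth inhibition vs vehicle ctrl.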

The nature of assay [2]: NCI Yeast Anticancer Drug Screen. Data for the mec2-1 strain (AID 157). The conditions noted are these: S. cerevisiae mec2-1 strain, at 50.0 µM, active compounds read high. The method in brief: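 Using mec2-1 yeast: add compound, measure growth, express inhibition versus vehicle-treated cultures.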
Assay [3] in a line: NCI Yeast Anticancer Drug Screen. Data for the sgs1 mgt1 strain (AID 161).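 Also: 0% = growth of cultures given vehicle only.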 The conditions noted are these: S. cerevisiae sgs1 mgt1 strain, at 50.0 µM, active compounds read high. The method in brief:
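This yeast growth screen uses a strain with defined DNA-repair lesions; compound-treated growth is compared with vehicle-treated growth.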

Assay [4] can be described thus: NCI Yeast Anticancer Drug Screen. Data for the cln2 rad14 strain (AID 165).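 Also: 0% = growth equal to vehicle treated cultures.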 The conditions noted are these: S. cerevisiae cln2 rad14 strain, at 50.0 µM, active compounds read high. The method in brief:
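Yeast strain cln2 rad14, bearing defects in cell cycle control and DNA repair, serves as the test system; values reflect growth inhibition compared with vehicle.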

Assay [5] in a line: NCI Yeast Anticancer Drug Screen. Data for the bub3 strain (AID 167). The settings on record: S. cerevisiae bub3 mutant strain, at 50.0 µM, active compounds read high. Summed up:
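Yeast carrying a defined mutation is treated with each compound, and growth is compared with that of vehicle-exposed cells to give inhibition.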

Assay [6] in a line: NCI Yeast Anticancer Drug Screen. Data for the mlh1 rad18 strain (AID 175). The settings on record: S. cerevisiae mlh1 rad18 strain growth inhibition; at 50.0 µM; active compounds read high. The method in brief:
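Steps: expose repair-defective yeast to compound; measure growth; express inhibition against vehicle-treated controls.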

`O=C(O)c1cc(=O)c2ccccc2[nH]1`: the growth inhibition in assay [1] was 4.45%; in assay [2], 8.4%; in assay [3], 1.35%; in assay [4], 6.5%; in assay [5], 8.2%; in assay [6] it was 17.9%.

Regarding `O=c1sc2ncccc2n1-c1ccc([N+](=O)[O-])cn1`, the growth inhibition in assay [1] is -3.4%; in assay [2] it was 10.4%; in assay [3], 3.15%; in assay [4] it was -18.4%; in assay [5] it was 11.9%; in assay [6] it was -6.55%.

With `COc1ccc2c(c1OC)C(=O)C2`, the growth inhibition in assay [1] is -21.1%; in assay [2], 12.1%; in assay [3] it was -20.9%; in assay [4], 9%; in assay [5] it was -16.8%; in assay [6], -2.35%.

As to `Cc1cc(N=Cc2c(CO)cnc(C)c2O)c(N=Cc2c(CO)cnc(C)c2O)cc1C.[Zn]`, the growth inhibition in assay [1] is 5.9%; in assay [2] it was -8%; in assay [3], 5.6%; in assay [4], -3.15%; in assay [5], -2.1%; in assay [6], 0.9%.

Consider `CCC(SC(CC)(CC(C)C)C(N)=O)C(N)=O` (stereo not drawn), for which the growth inhibition in assay [1] was 4.1%; in assay [2], -5.65%; in assay [3], 15.8%; in assay [4], -53%; in assay [5] it was 6.9%; in assay [6], -14.4%.

For the molecule `CC[n+]1ccc(C#N)cc1`, the growth inhibition in assay [1] is 19.9%; in assay [2], -3.25%; in assay [3], 7.85%; in assay [4], 7.9%; in assay [5], 2.6%; in assay [6], 16.9%.

`Cc1onc(-c2c(Cl)cccc2Cl)c1C(=O)SC1=NC(C)N2C(SC(=O)c3c(-c4c(Cl)cccc4Cl)noc3C)=NC(C)N12` (stereo not drawn): the growth inhibition is 26.6% in assay [1]; 7.4% in assay [2]; 11.3% in assay [3]; 11.7% in assay [4]; 18.6% in assay [5]; 16.6% in assay [6].

`COC(=O)C1=C(C(=O)OC)C2(C3C(SC)=CC(C)(C)CC3S1)N(Cc1ccccc1)CCN2Cc1ccccc1` (stereo not drawn): the growth inhibition in assay [1] is -7.65%; in assay [2] it was -5.25%; in assay [3], -9.95%; in assay [4], 9.05%; in assay [5] it was -8.7%; in assay [6], -27.2%.

Consider `O=C(C[n+]1cccc2ccccc21)c1ccc(F)cc1`, for which the growth inhibition is -0.05% in assay [1]; -10.3% in assay [2]; 18.1% in assay [3]; 17% in assay [4]; 10.2% in assay [5]; -3% in assay [6].

Consider `COCNC(=O)NCC(F)(F)C(F)(F)C(F)(F)C(F)(F)C(F)(F)C(F)(F)C(F)(F)F`, for which the growth inhibition in assay [1] is -9.9%; in assay [2], 7.6%; in assay [3], -1.2%; in assay [4] it was 15.9%; in assay [5] it was -5.7%; in assay [6], 28.5%.

As to `CCN(CC)COC(=O)C(C)(C)C`, the growth inhibition in assay [1] was -13.1%; in assay [2], 10.6%; in assay [3], -12.9%; in assay [4], -35%; in assay [5], -9.25%; in assay [6] it was -4.2%.

For the molecule `Cc1nnnn1-c1ccc2ccccc2c1`, the growth inhibition in assay [1] was -24.8%; in assay [2], -24%; in assay [3], -6.8%; in assay [4], -20.6%; in assay [5], -0.05%; in assay [6], 4.45%.

`c1ccc(CN2CCCCC2)nc1`: the growth inhibition in assay [1] is -12.9%; in assay [2], -20.7%; in assay [3] it was -11.1%; in assay [4] it was 10.6%; in assay [5], -10.2%; in assay [6], -10.2%.

In the case of `Nc1ncnc2c1ncn2C1OC(C(=O)OCCO)C(O)C1O` (stereo not drawn), the growth inhibition in assay [1] is -16.6%; in assay [2] it was -19.8%; in assay [3] it was -12.6%; in assay [4], -12.2%; in assay [5] it was -11.2%; in assay [6], -22.9%.

Turning to `CC1(C)COC(c2ccc(C(F)(F)F)cc2C(O)c2ccc3ccccc3c2)=N1` (stereo not drawn), the growth inhibition in assay [1] was 11.8%; in assay [2], -2.15%; in assay [3], 3.8%; in assay [4], 10.3%; in assay [5], -3.3%; in assay [6], 10.3%.

As to `O=C(O)[Si](c1ccccc1)(c1ccccc1)c1ccccc1`, the growth inhibition in assay [1] is 43.7%; in assay [2], 25.9%; in assay [3], 39.6%; in assay [4], 4.8%; in assay [5] it was 20.1%; in assay [6], 48.1%.

As for `NC(=O)c1ccccc1NC(=O)C(=O)C(c1cnc2ccc([N+](=O)[O-])cc2n1)[N+](=O)[O-]` (stereo not drawn), the growth inhibition is 9.7% in assay [1]; -1.1% in assay [2]; 19.6% in assay [3]; 12.9% in assay [4]; 5.85% in assay [5]; 28.8% in assay [6].

With `C=C(C)C(=O)OCCn1c(=O)c2c(ncn2C)n(C)c1=O`, the growth inhibition is -7.25% in assay [1]; -18.8% in assay [2]; -12.8% in assay [3]; -3.1% in assay [4]; -14.5% in assay [5]; 5.55% in assay [6].

As for `COc1cccc(NC(=S)NC(=O)c2ccccc2)c1`, the growth inhibition in assay [1] is 82% (active); in assay [2] it was 60.8%; in assay [3], 96.2% (active); in assay [4], 37%; in assay [5] it was 95.6% (active); in assay [6], 45.7%.

For `Nc1ncnc2c1ccn2C1OC2COP(=O)(O)OC2C1O` (stereo not drawn), the growth inhibition was -12.6% in assay [1]; -31.4% in assay [2]; -7.1% in assay [3]; 8.45% in assay [4]; -18.3% in assay [5]; -15.1% in assay [6].

In the case of `CCOC(=O)C(NNc1ccccc1)C(=O)C(F)(F)F` (stereo not drawn), the growth inhibition in assay [1] is 10.9%; in assay [2], 3.2%; in assay [3], -9.3%; in assay [4], -18.8%; in assay [5], 1.35%; in assay [6], 18.6%.

Regarding `COc1ccc(C=C(c2ccc(OCc3ccccc3)cc2)c2ccc(OCc3ccccc3)cc2)cc1`, the growth inhibition in assay [1] was 13.2%; in assay [2] it was -7.7%; in assay [3], 6.55%; in assay [4] it was 7.5%; in assay [5], -28.1%; in assay [6], -28.1%.

Consider `CC(O)C(O)C(=O)NN` (stereo not drawn), for which the growth inhibition was -1% in assay [1]; 0.3% in assay [2]; 11.4% in assay [3]; 4% in assay [4]; -2.9% in assay [5]; -6.95% in assay [6].

For `CC(C)(C)/C(=N\O)c1ccccc1`, the growth inhibition is -8.8% in assay [1]; -13.6% in assay [2]; -23.3% in assay [3]; -8.05% in assay [4]; -17.4% in assay [5]; -23.3% in assay [6].

In the case of `COC(=O)CC(NC(=O)C(Cc1ccccc1)NC(=O)OCc1ccccc1)C(=O)O` (stereo not drawn), the growth inhibition in assay [1] was 31.5%; in assay [2] it was 9.15%; in assay [3] it was 18.2%; in assay [4], 11.7%; in assay [5], 2.1%; in assay [6], 23.1%.

Turning to `Cc1ccc(C)c(CNC(=O)Nc2ccccc2Cl)c1`, the growth inhibition in assay [1] is 12.4%; in assay [2], -14.3%; in assay [3] it was -22.8%; in assay [4], 6.75%; in assay [5] it was 5.35%; in assay [6], -18.2%.

In the case of `N/C(=N\N=C\C1CC2C=CC1C2)NO` (stereo not drawn), the growth inhibition was 5.3% in assay [1]; -11.4% in assay [2]; -9.8% in assay [3]; -0.05% in assay [4]; -16.6% in assay [5]; -4.55% in assay [6].

For the molecule `CCN(CC)c1ccc2cc(-c3nc4ccccc4[nH]3)c(=O)oc2c1`, the growth inhibition in assay [1] is 2%; in assay [2], -5.3%; in assay [3], 12.5%; in assay [4], 3.15%; in assay [5] it was 11.1%; in assay [6], 2.55%.

Consider `Cc1cc([N+](=O)[O-])c(Cl)cc1Cl`, for which the growth inhibition in assay [1] is -22.8%; in assay [2], 25.3%; in assay [3], -9.35%; in assay [4], 26.5%; in assay [5] it was 12.2%; in assay [6], 5.5%.

For `COc1cc2c(cc1OC)C(c1c(Cl)cccc1Cl)=NCC2`, the growth inhibition was 13.1% in assay [1]; 10% in assay [2]; 41.4% in assay [3]; 4.25% in assay [4]; 42.6% in assay [5]; 12.7% in assay [6].

In the case of `Cc1[nH]c2ccc([N+](=O)[O-])cc2c1C`, the growth inhibition in assay [1] was 19.1%; in assay [2], -5.15%; in assay [3], 32.1%; in assay [4], 26.4%; in assay [5], 25.4%; in assay [6], 38.4%.

Take `Cc1ccc(C(C(=O)O)c2ccc(C)cc2)cc1`: the growth inhibition in assay [1] was 45.5%; in assay [2], 2.25%; in assay [3], 44.9%; in assay [4] it was 27.4%; in assay [5], 22.1%; in assay [6], 29.2%.

In the case of `COC(=O)c1ccccc1C1CN=NC12Cc1cccc(C)c1C2=O` (stereo not drawn), the growth inhibition in assay [1] is 26.6%; in assay [2], 20.2%; in assay [3], 64.8%; in assay [4], 43.1%; in assay [5], 28.9%; in assay [6] it was 52.6%.

As for `CCOC(=O)CON`, the growth inhibition in assay [1] is -7.35%; in assay [2], 1.9%; in assay [3], -7.45%; in assay [4], -51%; in assay [5] it was -12.4%; in assay [6], -5.8%.

On to `NCCO`, for which the growth inhibition was -1% in assay [1]; 1.15% in assay [2]; -11.8% in assay [3]; -3.6% in assay [4]; 13.2% in assay [5]; -18.9% in assay [6].

As for `CC1(C)OC(=O)N=C1c1ccc(Cl)cc1`, the growth inhibition in assay [1] was -20.2%; in assay [2], -10%; in assay [3], -19.8%; in assay [4], 12.5%; in assay [5] it was -20%; in assay [6], -12.2%.

As to `CN(C)S(=O)(=O)C(c1ccccc1)C(O)(c1ccccc1)c1ccc(Cl)cc1` (stereo not drawn), the growth inhibition in assay [1] was 72.1% (active); in assay [2] it was 45.5%; in assay [3], 54.1%; in assay [4], 22.9%; in assay [5] it was 16.8%; in assay [6], 57%.

Turning to `Cc1ccccc1C1OC(=O)c2ccccc21` (stereo not drawn), the growth inhibition is 17.7% in assay [1]; -8.85% in assay [2]; 4.45% in assay [3]; 4.2% in assay [4]; 15.2% in assay [5]; 27.6% in assay [6].
